Source: PubChem BioAssay (Tox21)
A number with no mark means an inactive call. Results filed as inconclusive are left out. Entries that show only a call come without a potency. Calls of active or inactive are those of the source. Unless noted, the call rests on the fitted dose curve; in most records, active means well fitted curve in the direction sought with a large enough effect in the repeat runs; inconclusive means weak or mixed curves; inactive means no such curve, though single readings can be large; an effect the other way counts as inactive or inconclusive.

Assays:
[1] = qHTS assay to identify small molecule HDAC inhibitors (AID 1259364); further: potency means the concentration at half of the fitted maximal effect;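 further: wild-type HCT-116 cells with endogenous class I/II HDAC activity; nearly all actives have a fitted effect of over 45% in size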
Summary of the method: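 Quantitative high-throughput format: overnight-seeded HCT-116 cells got compounds for 2 hr at 37C; HDAC-Glo I/II reagent added, 30 min RT, luminescence measured.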

[2] = qHTS assay to identify small molecule agonists of the sonic hedgehog signaling (Shh) pathway (AID 1259368; calls by dose curve;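 further: NIH/3T3-derived 3T3Gli1-Luc cells carrying a stable Gli1-driven firefly luciferase reporter; series mostly up to about 92 µM; nearly all actives have a fitted effect of over 15% in size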)
Summary of the method: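 Quantitative high-throughput format using a Gli1-driven firefly luciferase reporter line derived from NIH/3T3 cells. After a 24 hr compound treatment at 37 C and 5% CO2, luminescence reported Gli1 response element activity.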

[3] = qHTS assay to identify small molecule agonists of the androgen receptor (AR) signaling pathway in the presence of an antagonist - cell viability counter screen (AID 1259379); further: nearly all actives have a fitted effect of over 25% in size; further: potency means the concentration at half of the fitted maximal effect
Summary of the method: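 Nilutamide-containing (3.0uM final) MDA-kb2 cultures, 3,000 cells/well, were treated with compounds across 15 concentrations. After 16 hr at 37C with no CO2, cell viability was determined by CellTiter-Fluor fluorescence in the luciferase assay wells.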

[4] = qHTS assay to identify small molecule agonists of the sonic hedgehog signaling (Shh) pathway - cell viability counter screen (AID 1259366); further: nearly all actives have a fitted effect of over 50% in size; further: potency means the concentration at half of the fitted maximal effect
Summary of the method: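 Compounds in DMSO were pin-transferred onto 3T3 Gli1-Luc cells that had settled 4hr; plates then stood 24hr at 37C and 5% CO2. One hour before the end, CellTiter-Fluor was added and fluorescence recorded.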

[5] = qHTS assay to identify small molecule antagonists of the sonic hedgehog signaling (Shh) pathway - cell viability counter screen (AID 1259367); further: nearly all actives have a fitted effect of over 55% in size; further: potency means the concentration at half of the fitted maximal effect
Summary of the method: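 Tox21 library chemicals were tested on a Gli1-Luc NIH/3T3 clone (2,000 cells/well) stimulated by conditioned medium; viability was quantified as fluorescence from CellTiter-Fluor reagent added at 23 hr.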

[6] = qHTS assay to identify small molecule antagonists of the sonic hedgehog signaling (Shh) pathway (AID 1259369; calls by dose curve; further: nearly all actives have a fitted effect of over 45% in size; further: potency means the concentration at half of the fitted maximal effect)
Summary of the method: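 Stable Gli1-Luc reporter NIH/3T3 clone; quantitative HTS in stimulated mode with conditioned medium. Luminescence measured after 24hr compound treatment at 37 C.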

[7] = biological target: Estrogen receptor beta (Homo sapiens) (UniProt Q92731); assay: qHTS assay to identify small molecule agonists of the estrogen receptor beta (ER-beta) signaling pathway (AID 1259377; active means well fitted activation curve with a large enough effect in the signal ratio in the repeat runs, not every such curve was filed as active; the % refers to the signal ratio)
Estrogen receptor beta (Homo sapiens), sequence (Q92731 whole entry, looked up): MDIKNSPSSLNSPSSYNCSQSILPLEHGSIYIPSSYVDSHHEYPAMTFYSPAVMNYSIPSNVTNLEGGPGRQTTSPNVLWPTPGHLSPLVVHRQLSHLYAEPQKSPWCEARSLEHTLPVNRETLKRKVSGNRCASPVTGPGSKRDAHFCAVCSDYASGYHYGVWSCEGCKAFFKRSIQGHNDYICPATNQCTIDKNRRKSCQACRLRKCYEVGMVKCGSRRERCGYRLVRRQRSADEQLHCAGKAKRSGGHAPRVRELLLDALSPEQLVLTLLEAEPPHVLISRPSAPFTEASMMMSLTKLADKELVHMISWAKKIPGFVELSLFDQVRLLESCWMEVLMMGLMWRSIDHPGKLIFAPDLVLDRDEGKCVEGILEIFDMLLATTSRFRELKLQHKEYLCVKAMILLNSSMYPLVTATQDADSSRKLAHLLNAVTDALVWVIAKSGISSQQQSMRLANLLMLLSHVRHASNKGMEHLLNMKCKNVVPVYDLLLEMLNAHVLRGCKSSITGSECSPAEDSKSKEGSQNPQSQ
Summary of the method: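 qHTS in ER-beta-UAS-bla HEK293T cells: 6 hr settling, then 16 hr compound at 37C, then LiveBLAzer substrate 2 h at RT before fluorescence reading.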

[8] = biological target: Estrogen receptor beta (Homo sapiens) (UniProt Q92731); assay: qHTS assay to identify small molecule antagonists of the estrogen receptor beta (ER-beta) signaling pathway (AID 1259378; active means well fitted inhibition curve with a large enough effect in the signal ratio in the repeat runs, not every such curve was filed as active; the % refers to the signal ratio; further: potency means the concentration at half of the fitted maximal effect)
Summary of the method: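 ER-beta-UAS-bla HEK293T cells in 2% charcoal-stripped FBS medium treated with compound plus 1nM final 17-beta-estradiol for 16 hr at 37C. Beta-lactamase reporter read by FRET substrate fluorescence after 2 hours at room temperature.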

[9] = qHTS assay to identify small molecule HDAC inhibitors - cell viability counter screen (AID 1259365); further: series mostly up to about 92 µM; nearly all actives have a fitted effect of over 50% in size
Summary of the method: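 HCT-116 wild-type, overnight attachment; 2hr drug exposure, 37C; CellTiter-Glo luminescent ATP readout after 30min RT.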

| SMILES | Potency [1] | Potency [2] | Potency [3] | Potency [4] | Potency [5] | Potency [6] | outcome [7] | Potency [8] | Potency [9] |
| --- | --- | --- | --- | --- | --- | --- | --- | --- | --- |
| COCCC(=O)OC | inactive | inactive | inactive | – | – | – | – | – | – |
| c1ccc2cc3c4ccccc4c4ccccc4c3cc2c1 | inactive | inactive | inactive | inactive | inactive | inactive | inactive | inactive | – |
| Cn1c(=O)[nH]c2ncn(C)c2c1=O | inactive | – | inactive | inactive | inactive | inactive | – | – | – |
| CCc1cccc(CC)c1 | inactive | inactive | inactive | inactive | inactive | inactive | inactive | – | – |
| CCC(=O)OC/C=C(\C)CCC=C(C)C | inactive | inactive | inactive | inactive | inactive | inactive | – | – | – |
| CC(CC(C)(C)C)CC(C)(C)CC(C)(C)C (centres undefined) | inactive | inactive | inactive | inactive | inactive | inactive | inactive | – | – |
| S=C1NC=NC2N=CNC12 (centres undefined) | inactive | inactive | inactive | inactive | inactive | inactive | – | – | – |
| CC/C(=C(/c1ccc(O)cc1)c1ccc(OCCN(C)C)cc1)c1ccccc1 | inactive | inactive | 40.3 µM (active) | 18 µM (active) | 18 µM (active) | 14.3 µM (active) | – | – | – |
| CCN(CC)c1ccc2c(c1)Oc1cc(N(CC)CC)ccc1C21OC(=O)c2ccccc21 | inactive | – | 7.5 µM (active) | 3.76 µM (active) | 3.35 µM (active) | – | – | – | – |
| Nc1ccc(Cl)c([N+](=O)[O-])c1 | inactive | inactive | inactive | – | – | – | – | – | inactive |
| N#Cc1nc(Cl)c(Cl)c(Cl)c1Cl | inactive | inactive | 24.3 µM (active) | 5.45 µM (active) | 10.9 µM (active) | – | – | – | – |
| CCn1c2ccccc2c2ccccc21 | inactive | inactive | inactive | inactive | inactive | inactive | – | – | – |
| O=C(c1ccccc1)c1ccc(Cl)cc1 | inactive | – | inactive | – | – | – | – | – | inactive |
| COC(=O)c1ccc([N+](=O)[O-])cc1 | inactive | inactive | inactive | inactive | inactive | inactive | – | – | – |
| CCOc1nc(F)cc2nc(S(=O)(=O)Nc3c(Cl)cccc3C(=O)OC)nn12 | inactive | inactive | inactive | inactive | inactive | inactive | – | – | – |
| Cc1ccc(C=O)cc1 | inactive | inactive | inactive | inactive | inactive | inactive | inactive | – | – |
| CCCCCCCC1CCC(=O)O1 (centres undefined) | inactive | inactive | – | – | – | – | – | – | – |

| SMILES | Potency [1] | Potency [2] | Potency [3] | Potency [4] | Potency [5] | Potency [6] | outcome [7] | Potency [8] | Potency [9] |
| --- | --- | --- | --- | --- | --- | --- | --- | --- | --- |
| CC(C)(C)c1cc(CCC(=O)OCCSCCOC(=O)CCc2cc(C(C)(C)C)c(O)c(C(C)(C)C)c2)cc(C(C)(C)C)c1O | inactive | inactive | inactive | inactive | inactive | inactive | inactive | inactive | – |
| O=c1cc[nH]cc1 | inactive | inactive | inactive | inactive | inactive | inactive | inactive | – | – |
| O=C1C=CC(=O)N1c1cccc(N2C(=O)C=CC2=O)c1 | inactive | inactive | – | 8.63 µM (active) | 7.7 µM (active) | 1.72 µM (active) | inactive | 61.1 µM (active) | – |
| CN1CCN(c2ccccc2/C=C2\SCCN(c3ccc(Cl)c(Cl)c3)C2=O)CC1 | inactive | inactive | 48.6 µM (active) | 27.3 µM (active) | 54.5 µM (active) | 5.45 µM (active) | – | – | – |
| CCN(CC)c1ccc(C=O)c(O)c1 | inactive | inactive | – | inactive | inactive | inactive | – | – | – |
| Cc1ccc(Cl)c(N)c1Cl | inactive | inactive | inactive | – | 61.1 µM (active) | 21.7 µM (active) | inactive | – | – |
| CCCCC/C=C\C=C\C(=O)OCC | inactive | inactive | – | – | – | – | – | inactive | inactive |
| CS(=O)(=O)c1ccc([C@@H](CC2CCCC2)C(=O)Nc2cnccn2)cc1Cl | inactive | inactive | – | 21.7 µM (active) | – | – | – | – | – |
| Nc1cccnc1N | inactive | inactive | – | – | – | – | – | – | – |
| N#Cc1ccc(C/C(=N/NC(=O)Nc2ccc(OC(F)(F)F)cc2)c2cccc(C(F)(F)F)c2)cc1 | inactive | inactive | inactive | inactive | inactive | – | – | – | – |
| Cc1ccc2nc(-c3ccc(N)cc3)sc2c1S(=O)(=O)O | 3.8 µM (active) | – | inactive | inactive | inactive | inactive | – | – | – |
| O=S(=O)(c1ccc(OCc2ccccc2)cc1)c1ccccc1O | inactive | – | – | inactive | – | – | – | – | – |
| CCCCCCCCCC[N+](C)(CCCCCCCCCC)CCC[Si](OC)(OC)OC | inactive | inactive | – | – | – | – | inactive | inactive | – |
| O=C1CCC/C=C\CCCCCCCCCC1 | inactive | inactive | – | inactive | – | – | inactive | inactive | – |
| Cc1cccc(C)c1C | inactive | inactive | inactive | inactive | inactive | inactive | – | – | – |
| CSc1nnc(C(C)(C)C)c(=O)[nH]1 | inactive | inactive | inactive | inactive | inactive | inactive | inactive | inactive | – |
